Source: PubChem BioAssay (NCATS)
Inconclusive results are not listed. Activity calls are given as the source filed them. The call rests on the fitted dose curve; in most records, active means well fitted cell-killing curve with a large enough effect; inconclusive means small, poorly fitted or top-dose-only effect, or effect the other way; inactive means flat fitted curve, though single readings scatter.

Legend:
Assay in all cases: Primary qHTS to identify gynecologic anti-cancer compounds using libraries of approved drugs and bioactive compounds (AID 1345084); further: nearly all actives have a fitted effect of over 55% in size
Conditions in all cases: Gynecologic cancer cell panel viability, ATPlite luminescence, 48 h; series mostly up to 57.5 µM
[1] = system: PA-1
In short: (§1)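 ATP-based viability (ATPlite), 1,000 cells/well, 16 h pre-incubation, 48 h compound at 37 C, 5% CO2, 15 min RT before read.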

[2] = system: SKOV3
In short: as §1

[3] = system: Tov-21-G
In short: as §1

[4] = system: Tov112D
In short: as §1
On the % scale 0 is the no-effect control and ±100 the full control effect; potency means the concentration at half of the fitted maximal effect.

CC1(C)CCCC2(C)C1C(O)C=C(CO)C2(O)CO (configuration not stated)
inactive: Potency [1] | Potency [2] | Potency [3] | Potency [4]

CCc1cc(CN2CC(C(=O)O)C2)sc1-c1noc(-c2ccc(Oc3ccccc3)cc2)n1
inactive: Potency [1] | Potency [2] | Potency [3] | Potency [4]

O=C(O)/C=C/c1cc2c(cc1O[C@@H]1O[C@H](CO)[C@@H](O)[C@H](O)[C@H]1O)OCO2
inactive: Potency [1] | Potency [2] | Potency [3] | Potency [4]

COc1ccc(CC2NCCc3c2[nH]c2ccc(C)cc32)cc1OC (configuration not stated)
inactive: Potency [1] | Potency [2] | Potency [3] | Potency [4]

CCc1c(C)nc2c(-c3cnn(-c4cc(CO)ccn4)c3)c[nH]n2c1=O
inactive: Potency [1] | Potency [2] | Potency [3] | Potency [4]

CC(C)(C)NC(=O)[C@@H](c1cccnc1)N(C(=O)c1ccco1)c1ccc(C(C)(C)C)cc1
inactive: Potency [1] | Potency [2] | Potency [3] | Potency [4]

CC(=O)O[C@H]1CC[C@H](C)[C@@]2(C)[C@H](OC(C)=O)c3c(C)coc3C(=O)[C@H]12
inactive: Potency [1] | Potency [2] | Potency [3] | Potency [4]

CC(=O)c1c(O)cc(O[C@@H]2O[C@H](CO)[C@@H](O)[C@H](O)[C@H]2O)cc1O
inactive: Potency [1] | Potency [2] | Potency [3] | Potency [4]

C=C(C)C1CCC(C)C12CC(O)C1(C)OC1C2OC(=O)C(N)CCC(=O)O (configuration not stated)
inactive: Potency [1] | Potency [2] | Potency [3] | Potency [4]

COc1c2cc(c(O)c1OC)-c1cc(ccc1O)CCC(O)CCCC2 (configuration not stated)
inactive: Potency [1] | Potency [2] | Potency [3] | Potency [4]

C/C=C/C=C/C(=O)N1CC[C@]23c4ccccc4N[C@H]4N(C)c5cccc6c5[C@@]42CCN([C@H]6C2OC2(C)C)[C@H]13 (some centres not stated)
inactive: Potency [1] | Potency [2] | Potency [3] | Potency [4]

CCC(C)C(=O)O[C@H]1CCC=C2C=C[C@H](C)[C@H](CC[C@@H](O)C[C@@H](O)CC(=O)O)[C@H]21 (some centres not stated)
inactive: Potency [1] | Potency [2] | Potency [3] | Potency [4]

C[C@@]12CC[C@@H]3[C@@](CC[C@H]4[C@@]3(C)CCC[C@@]4(C)C(=O)O)(CC1=O)C2
inactive: Potency [1] | Potency [2] | Potency [3] | Potency [4]

CCOc1ccc2nc(SCCN3CCOCC3)[nH]c2c1
inactive: Potency [1] | Potency [2] | Potency [3] | Potency [4]

CC(=O)O[C@@H]1c2c(C)coc2C(=O)[C@@]23O[C@@H]2CC[C@H](C)[C@@]13C
inactive: Potency [1] | Potency [2] | Potency [3] | Potency [4]

Fc1ccc2nc(CCC#Cc3ccccn3)cn2c1
inactive: Potency [1] | Potency [2] | Potency [3] | Potency [4]

CC1COC2(OC3CC4C5CC(O[C@@H]6O[C@H](C)[C@@H](O[C@@H]7O[C@@H](C)[C@H](O)[C@@H](O)[C@H]7O)[C@H](O)[C@H]6O)C6CC(O)CCC6(C)C5CCC4(C)C3C2C)C(O)C1 (some centres not stated)
inactive: Potency [1] | Potency [2] | Potency [3] | Potency [4]

CC(=O)O[C@@H]1[C@@H](CO)O[C@@](CO)(O[C@H]2O[C@H](COC(=O)/C=C/c3ccccc3)[C@@H](O)[C@H](O)[C@H]2O)[C@H]1O
inactive: Potency [1] | Potency [2] | Potency [3] | Potency [4]

CC(NC(=O)C(O)C(C)C)C(=O)NC1C(=O)N(C)CCc2ccccc21 (configuration not stated)
inactive: Potency [1] | Potency [2] | Potency [3] | Potency [4]

CC(C)(O)CC(CO)NC(=O)CC(O)CC(=O)Cc1ccccc1 (configuration not stated)
inactive: Potency [1] | Potency [2] | Potency [3] | Potency [4]

O=C(NCc1cccc(O)c1)c1cc2cc(F)ccc2[nH]1
inactive: Potency [1] | Potency [2] | Potency [3] | Potency [4]

C/C(=C\CCC(C)CCO)C(=O)O[C@@H]1[C@@H](O)[C@H](OC2OC=C(C(=O)O)C3CCC(C)(O)C23)O[C@H](CO)[C@H]1O (some centres not stated)
inactive: Potency [1] | Potency [2] | Potency [3] | Potency [4]

CC(C)C(CO)Nc1nc(Nc2cc(N)cc(Cl)c2)c2ncn(C(C)C)c2n1 (configuration not stated)
active: Potency [1] 14.1 µM | Potency [2] 28.2 µM | Potency [3] 22.4 µM | Potency [4] 20 µM

O=C(O)c1c(O)c(-c2ccccc2)nc2ccccc12
inactive: Potency [1] | Potency [2] | Potency [3] | Potency [4]

COC(=O)C1=CO[C@@H](O[C@@H]2O[C@H](CO)[C@@H](O)[C@H](O)[C@H]2O)[C@H]2[C@@H]1CC(OC)O[C@@H]2C (some centres not stated)
inactive: Potency [1] | Potency [2] | Potency [3] | Potency [4]

CC1C(=O)CC2C3CCC(C(=O)O)C12CC3(C)CO (configuration not stated)
inactive: Potency [1] | Potency [2] | Potency [3] | Potency [4]

C(#Cc1nc2ncccc2nc1OCCN1CCCC1)c1ccccc1
active: Potency [1] 6.31 µM | Potency [2] 14.1 µM | Potency [3] 14.1 µM | Potency [4] 14.1 µM

COc1ccc([C@@]2(O)c3c(ccc(CC=C(C)C)c3O)NC(=O)[C@@H]2OC)cc1
inactive: Potency [1] | Potency [2] | Potency [3] | Potency [4]

O=[N+]([O-])c1cn2c(n1)OCC(OCc1ccc(OC(F)(F)F)cc1)C2 (configuration not stated)
inactive: Potency [1] | Potency [2] | Potency [3] | Potency [4]

Cn1nnc(-c2ccc(-c3ccc(N4C[C@H](CO)OC4=O)cc3F)cn2)n1
inactive: Potency [1] | Potency [2] | Potency [3] | Potency [4]

C=C1C(OC(=O)/C(C)=C\C)[C@@]23CCC4[C@@](C)(CCC[C@@]4(C)C(=O)O)C2CC[C@H]1C3OC(C)=O (some centres not stated)
inactive: Potency [1] | Potency [2] | Potency [3] | Potency [4]

C=C(C(=O)O)C1CCC2(C)CCC(O)C(=C)C2C1 (configuration not stated)
inactive: Potency [1] | Potency [2] | Potency [3] | Potency [4]

CC(C)=CCC/C(C)=C/CC/C(C)=C/COC1OC(COC2OCC(OC3OCC(O)C(O)C3O)C(O)C2O)C(O)C(OC2OC(C)C(OC3OC(C)C(OC4OCC(OC5OC(C)C(O)C(O)C5O)C(O)C4O)C(O)C3O)C(O)C2O)C1O (configuration not stated)
inactive: activity change, negative = cytotoxicity [1] -4.48% [at 6.55 µM] | activity change, negative = cytotoxicity [2] -3.45% [at 6.55 µM] | activity change, negative = cytotoxicity [3] -0.577% [at 6.55 µM] | activity change, negative = cytotoxicity [4] -7.57% [at 6.55 µM]

COc1ccc(CCO[C@@H]2O[C@H](CO[C@@H]3OC[C@H](O)[C@H](O)[C@H]3O)[C@@H](O)[C@H](O)[C@H]2O)cc1
inactive: Potency [1] | Potency [2] | Potency [3] | Potency [4]

C=C[C@H]1C(O[C@@H]2O[C@H](CO)[C@@H](O)[C@H](O)[C@H]2O)OC=C2C(=O)N3CCc4c([nH]c5ccccc45)[C@H]3C[C@H]21 (some centres not stated)
inactive: Potency [1] | Potency [2] | Potency [3] | Potency [4]

CCc1cccc(CC)c1NC(=O)c1nn(C)c2c1CCc1cnc(Nc3ccc(C(=O)NC4CCN(C)CC4)cc3OC(F)(F)F)nc1-2
inactive: Potency [1] | Potency [2] | Potency [3] | Potency [4]

COc1cc(C2Oc3c(OC)cc(CCCO)cc3C2CO)ccc1O[C@H]1O[C@H](C)[C@@H](O)[C@H](O)[C@@H]1O (some centres not stated)
inactive: Potency [1] | Potency [2] | Potency [3] | Potency [4]

CC(C)=CCC/C(C)=C/CCC1(C)Oc2c(c(O)cc3c2CN(C(CCC(=O)O)C(=O)O)C3=O)CC1O (configuration not stated)
inactive: Potency [1] | Potency [2] | Potency [3] | Potency [4]

COC(=O)C1(C)CCC2(C(=O)O)CCC3(C)C(=CCC4C5(C)CC(O)C(OC6OCC(O)C(O)C6O)C(C)(CO)C5CCC43C)C2C1 (configuration not stated)
inactive: Potency [1] | Potency [2] | Potency [3] | Potency [4]

CC(=O)O[C@@H]1C[C@@H](OC(C)=O)C(C)(C)/C=C/[C@H](C)[C@H](OC(C)=O)[C@@]2(O)C[C@H](C)[C@H](OC(=O)c3ccccc3)[C@@H]2/C=C/1C
inactive: Potency [1] | Potency [2] | Potency [3] | Potency [4]

CC(=O)N[C@@H](CCCCN)C(=O)N(C)[C@@H](CC(C)C)C(=O)N[C@H](C(=O)N(C)[C@@H](Cc1ccccc1)C(=O)N[C@H](Cc1ccccc1)C(N)=O)C(C)C
inactive: activity change, negative = cytotoxicity [1] 7.96% [at 6.55 µM] | activity change, negative = cytotoxicity [2] 0% [at 6.55 µM] | activity change, negative = cytotoxicity [3] 3.25% [at 6.55 µM] | activity change, negative = cytotoxicity [4] 6.63% [at 6.55 µM]

O=C(/C=C/c1ccccc1)OC[C@]12O[C@H]1[C@@H](O)[C@@H]1C=CO[C@@H](O[C@@H]3O[C@H](CO)[C@@H](O)[C@H](O)[C@H]3O)[C@@H]12
inactive: Potency [1] | Potency [2] | Potency [3] | Potency [4]

C/C=C(\C)C(=O)O[C@@H]1CC2[C@@H](CC=C3C[C@@H](O[C@H]4C[C@H](OC)[C@H](O[C@H]5C[C@H](OC)[C@H](O[C@@H]6O[C@H](C)[C@@H](O[C@H]7C[C@H](OC)[C@H](O[C@@H]8O[C@H](CO)[C@@H](O)[C@H](O)[C@H]8O)[C@@H](C)O7)[C@H](OC)[C@H]6O)[C@@H](C)O5)[C@@H](C)O4)CC[C@@]32C)[C@@]2(O)CC[C@H](C(C)=O)[C@@]12C (some centres not stated)
inactive: activity change, negative = cytotoxicity [1] -4.92% [at 6.55 µM] | activity change, negative = cytotoxicity [2] -3.56% [at 6.55 µM] | activity change, negative = cytotoxicity [3] -5.17% [at 6.55 µM] | activity change, negative = cytotoxicity [4] 5.73% [at 6.55 µM]
